Bioassay records: PubChem BioAssay, National Center for Advancing Translational Sciences (NCATS)
nsP2pro inh – Primary qHTS for inhibitors of NSP2Pro chikungunya virus (CHIKV); FRET peptide cleavage, nsP2pro, fluorescence 1 h; hit rate 1.1% among 31,000; Polyprotein P1234 (Chikungunya virus (strain S27-African prototype)), Q8JUX6; Potency, µM (highest dose often 24.9 µM), for inactives: top-dose activity change, negative = inhibition, most hits filed as inhibitors; further: nearly all actives have a fitted effect of over 60% in size
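Recombinant nsP2pro (150 nM) was preincubated with compound 15 min at room temperature in 10 mM Tris-HCl pH 8.0, 0.01% Tween 20. Peptide 2 FRET substrate (2.5 uM) was then added and fluorescence read after 1 h. Seven-point series, up to 25 uM.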
CHIKV nsP2 cell – Secondary cell base assay for inhibitors of NSP2Pro Chikungunya virus (CHIKV); shares compounds with nsP2pro inh; cell-based CHIKV nsP2 protease reporter assay; Potency, µM (highest dose often 51.1 µM), without a hit: at the top dose activity change, negative = inhibition, most hits filed as inhibitors; hit rate 10% among 450; AID 1964100, 2024; further: nearly all actives have a fitted effect of over 70% in size
Target sequence (Q8JUX6 220-798 limits assumed): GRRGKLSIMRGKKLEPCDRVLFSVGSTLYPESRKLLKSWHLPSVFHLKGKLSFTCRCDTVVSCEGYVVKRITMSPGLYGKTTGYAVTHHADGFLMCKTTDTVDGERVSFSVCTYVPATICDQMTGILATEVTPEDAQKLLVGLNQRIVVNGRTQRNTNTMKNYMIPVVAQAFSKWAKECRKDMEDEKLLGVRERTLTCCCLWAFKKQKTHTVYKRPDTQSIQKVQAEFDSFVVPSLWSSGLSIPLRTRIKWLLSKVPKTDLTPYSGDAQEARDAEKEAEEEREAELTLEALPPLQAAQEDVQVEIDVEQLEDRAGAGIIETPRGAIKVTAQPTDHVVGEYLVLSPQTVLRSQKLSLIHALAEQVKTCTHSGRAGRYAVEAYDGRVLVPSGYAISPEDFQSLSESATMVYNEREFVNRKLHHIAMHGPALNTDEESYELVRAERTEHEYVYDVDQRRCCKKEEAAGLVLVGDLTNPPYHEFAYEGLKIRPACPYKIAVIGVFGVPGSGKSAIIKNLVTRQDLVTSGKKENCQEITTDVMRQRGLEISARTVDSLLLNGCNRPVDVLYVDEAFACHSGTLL
NSP2 full ctr – Selectivity profile for inhibitors of NSP2Pro chikungunya virus (CHIKV): Full length NSP2 enzyme counterscreen (CHIKV-NSP2) | shares compounds with nsP2pro inh | Full-length CHIKV NSP2 protease enzymatic counterscreen | Potency, µM (highest dose often 50.7 µM), without a hit: at the highest dose activity change, negative = inhibition, usual class: inhibitors | hit rate 39% among 410; further: nearly all actives have a fitted effect of over 65% in size
Furin counterscr – Selectivity profile for inhibitors of NSP2Pro chikungunya virus (CHIKV): Human furin counterscreen. Potency, µM (top dose mostly 50.6 µM), without a hit: at the highest dose activity change, negative = inhibition, usual class: inhibitors. AID 1964102, 2024. shares compounds with nsP2pro inh. hit rate 6% among 410. Recombinant human furin enzymatic counterscreen, fluorogenic substrate
nsP2 NS23 pep – Selectivity profile for inhibitors of NSP2Pro chikungunya virus (CHIKV): Endogenous NS2/3 peptide Counterscreen | shares compounds with nsP2pro inh | Purified CHIKV nsP2 protease, endogenous NS2/3 peptide cleavage | Potency, µM (series often up to 51 µM), for the others: at the highest dose activity change, negative = inhibition, usual class: inhibitors | hit rate 34% among 410 | AID 1964103, 2024; further: nearly all actives have a fitted effect of over 55% in size
Papain cs – Selectivity profile for inhibitors of NSP2Pro chikungunya virus (CHIKV): Papain Counterscreen. shares compounds with nsP2pro inh. purified papain protease activity, enzymatic inhibition. Potency, µM (series often up to 51 µM), for the others: at the highest dose activity change, negative = inhibition, hits mostly inhibitors. hit rate 5% among 410. AID 1964104, 2024
nsP2pro conf qHTS – Confirmatory qHTS for inhibitors of NSP2Pro chikungunya virus (CHIKV); shares compounds with nsP2pro inh; CHIKV nsP2 protease enzymatic activity, qHTS; Potency, µM (highest dose often 25.5 µM), for the others: at the top dose activity change, negative = inhibition, hits mostly inhibitors; hit rate 43% among 410; further: nearly all actives have a fitted effect of over 75% in size
HCV NS3 4A cs – Selectivity profile for inhibitors of NSP2Pro chikungunya virus (CHIKV): NS34A-HCV Counterscreen. Potency, µM (doses to about 50.9 µM), hits mostly inhibitors. shares compounds with nsP2pro inh. hit rate 20% among 410. AID 1964106, 2024. HCV NS3/4A protease biochemical counterscreen; further: nearly all actives have a fitted effect of over 55% in size
An asterisk follows results filed as active; i = inactive; ? = inconclusive; [ ] = another dose, or the depositor's remark. Shown is part of a subset that was picked to be rich in hits. The call rests on the fitted dose curve. On the % scale 0 is the no-effect control and ±100 the full control effect; potency means the concentration at half of the fitted maximal effect.

SMILES	nsP2pro inh	others
CCCCCC[C@@H](O)C/C=C\CCCCCCCC(=O)O	-14%
O=C(N[C@H]1CCCc2c1cnn2-c1ccc(F)cc1F)c1ccccn1	i
CC(=O)O[C@@H]1CC2C(C)(C)C(=O)C=C[C@]2(C)C2CC[C@@]3(C)[C@H](c4ccoc4)OC(=O)[C@H]4O[C@]43[C@@]21C (some centres undefined)	?	CHIKV nsP2 cell=-15%[17.6 µM];NSP2 full ctr=?;Furin counterscr=-5%[17.3 µM];nsP2 NS23 pep=-27%[17.2 µM];Papain cs=?;nsP2pro conf qHTS=?;HCV NS3 4A cs=i
CCOc1cc(C)c(C(C)C)cc1S(=O)(=O)n1ccnc1CC	-19%
O=C1Nc2ccc(-c3ccsc3)cc2C(=O)N2CCN(C(=O)CO)C[C@H]12	4%[39.2 µM]
COc1cccc(CN2C(=O)CCCCC2C(=O)NCCc2c[nH]c3ccc(OC)cc23)c1 (centres undefined)	3%
CC(C)c1nn2c(=O)cc(COC(=O)Cc3ccccc3)nc2s1	-17%
Cc1cccc(-c2noc([C@@H]3Cc4nc[nH]c4CN3C(=O)C3CCCCC3)n2)c1	72%[39.2 µM]
CC(C)(C)c1ccc(CN2CC3(COCC2=O)CN(c2cnccn2)C3)cc1	i
CC1(C)O[C@]23C[C@H]1C[C@H](OC(=O)c1ccoc1)[C@]2(C)[C@@H](OC(=O)c1ccoc1)CCC3(C)O (some centres undefined)	2%[10 µM]
O=C(O)c1ccc(-n2cccc2/C=C2\SC(=O)N(Cc3ccc(Br)cc3)C2=O)cc1	i
CC1CC(=O)C2=C(O1)OC1(C)CCC3C(C)(C)C4OC4C(=O)C3(C)C1C2 (centres undefined)	40%
C=C(CO)C(=O)O[C@H]1CC(=C)[C@@H]2C[C@H](O)C(=C)[C@@H]2[C@H]2OC(=O)C(=C)[C@@H]21	4%
COCCN1C(=O)CO[C@H]2CN(c3ncccn3)C[C@H]21	7.9µM*	CHIKV nsP2 cell=7%[100 µM];NSP2 full ctr=33µM*;Furin counterscr=?;nsP2 NS23 pep=?;Papain cs=3%[100 µM];nsP2pro conf qHTS=16µM*;HCV NS3 4A cs=?
COc1cc2nc(N3CCN(C(=O)c4ccco4)C4CCCCC43)nc(N)c2cc1OC (centres undefined)	-16%
COc1ccc(NC(=O)N2C[C@@H]3C[C@H](C2)c2c(NC(=O)CSC)ccc(=O)n2C3)cc1	-2%
CNc1nc(NCc2ccc(NS(C)(=O)=O)cc2Cl)cc(-c2ccccn2)n1	177%
C=C1C[C@H]2[C@@H]3CCC4=CC(=O)CC[C@@H]4[C@H]3CC[C@]2(C)[C@@]1(OC(C)=O)C(C)=O	-13%
Cn1cc(C2=C(c3cn(CCCN)c4ccccc34)C(=O)NC2=O)c2ccccc21	9%
O=C1c2ccccc2C(=O)c2oc(-c3cccnc3)nc21	3.1µM*	CHIKV nsP2 cell=?;NSP2 full ctr=-24%;Furin counterscr=-5%;nsP2 NS23 pep=?;Papain cs=-10%;nsP2pro conf qHTS=?;HCV NS3 4A cs=i
Cc1ccc(NCCN(C)CCNc2ccnc3cc(Cl)ccc23)c2c(=O)c3ccccc3sc12	34%[10 µM]
N#CC1=C2SCN(C3CCCCC3)CN2C(=O)CC1c1ccc(Cl)cc1 (centres undefined)	72%
CCOc1ccc(CCNC(=O)c2cc3ccncc3n2Cc2cccc(C)n2)cc1OCC	i
Cc1cc(C)nc(NC(=S)N2CCN(c3ncccc3Cl)CC2)c1	-1%
COc1cccc(S(=O)(=O)Nc2cnccc2C(=O)Nc2nc(-c3ccccc3)cs2)c1	i
SMILES	nsP2pro inh	others
COc1ccc(CNS(=O)(=O)c2cc(-c3[nH]ncc3C(=O)N3CCCC3)oc2C)cc1	7.1µM*	CHIKV nsP2 cell=6%;NSP2 full ctr=?;Furin counterscr=-7%;nsP2 NS23 pep=-4%;Papain cs=-6%;nsP2pro conf qHTS=-8%;HCV NS3 4A cs=?
COc1ccc(-n2ncc3c2CCCC3NC(=O)c2ccc3ncccc3c2)cc1 (centres undefined)	?	CHIKV nsP2 cell=21µM*;NSP2 full ctr=?;Furin counterscr=-4%;nsP2 NS23 pep=-14%;Papain cs=-9%;nsP2pro conf qHTS=6%;HCV NS3 4A cs=?
Cc1ccc(CN(C)c2ncnc3ccc(-c4ccc(CO)o4)cc23)o1	-26%
COC(=O)c1c(NC(=O)CCCOc2ccc(C)cc2)sc2c1C(C(=O)OC)CC2 (centres undefined)	2.1µM*	CHIKV nsP2 cell=18µM*;NSP2 full ctr=?;Furin counterscr=-10%;nsP2 NS23 pep=12µM*;Papain cs=-14%;nsP2pro conf qHTS=7.1µM*;HCV NS3 4A cs=i
O=C(c1cc(-c2ccc(Cl)cc2)c2nncn2n1)N1CCOCC1	-3%[39.2 µM]
O=C1Nc2ccc(C(=O)c3ccco3)cc2/C1=C/c1cc(Cl)c(O)c(Cl)c1	i
Oc1ccc(NCc2ccccc2OCc2ccc(Cl)cc2)cc1	2.4µM*	CHIKV nsP2 cell=12µM*;NSP2 full ctr=13µM*;Furin counterscr=-12%;nsP2 NS23 pep=?;Papain cs=-12%;nsP2pro conf qHTS=?;HCV NS3 4A cs=13µM*
Cc1ccc(CNC(=O)c2nc(SCc3ccccc3F)ncc2Cl)cc1	11µM*	CHIKV nsP2 cell=45%;NSP2 full ctr=-3%;Furin counterscr=-2%;nsP2 NS23 pep=8%;Papain cs=-3%;nsP2pro conf qHTS=7%;HCV NS3 4A cs=i
CCC(C)C(=O)OC1CCC=C2C=CC(C)C(CCC3CC(O)CC(=O)O3)C21 (centres undefined)	?	CHIKV nsP2 cell=37%;NSP2 full ctr=7%;Furin counterscr=-5%;nsP2 NS23 pep=-11%;Papain cs=-24%;nsP2pro conf qHTS=-15%;HCV NS3 4A cs=i
Fc1cc(Nc2nc(-c3ccncc3)nc3ccccc23)ccc1-c1cc(F)c(F)c(F)c1	0%
C[N+]1(CC2CC2)CC[C@]23c4c5ccc(O)c4O[C@H]2C(=O)CC[C@@]3(O)[C@H]1C5 (some centres undefined)	-7%
COc1cc(/C=C/C(=O)OC2[C@H](O)CC(O)(C(=O)O)C[C@H]2O)ccc1O (some centres undefined)	-6%
CCC1C(=O)OC23C=C[C@@H]4C(C(=O)O)=CO[C@H](O[C@@H]12)[C@@H]43 (some centres undefined)	-11%
O=C(O)CSc1nnc(Br)n1-c1ccc(C2CC2)c2ccccc12	1%
Cc1ccc(CCNC(=O)c2c(C)nn(-c3ccc(F)cc3)c2-n2cccc2)cc1	-17%
